We go through 154 variants from a collection of fitness landscapes (doi:10.1126/science.1257360).

The full ranking holds about 140,000 sequences; the median of “enrichment ratio after two sorts for PhoP signalling” is about 0, and the highest 2% start at about 11. Shown is part of a subset that was picked to be rich in the highest values. A value given as a limit tells only on which side of the number the result lay.

B1: PhoQ; a variant is named by its letters at X, in order, P23837 (parent)
chain: MKKLLRLFFPLSLRVRFLLATAAVVLVLSLAYGMVALIGYSVSFDKTTFRLLRGESNLFYTLAKWENNKLHVELPENIDKQSPTMTLIYDENGQLLWAQRDVPWLMKMIQPDWLKSNGFHEIEADVNDTSLLLSGDHSIQQQLQEVREDDDDAEMTHSVAVNVYPATSRMPKLTIVVVDTIPVELKSSYMVWSWFIYVLSANLLLVIPLLWVAAWWSLRPIEALAKEVRELEEHNRELLNPATTRELTSLVRNLNRLLKSERERYDKYRTTLTDLTHSLKTPLXXLQXXLRSLRSEKMSVSDAEPVMLEQISRISQQIGYYLHRASMRGGTLLSRELHPVAPLLDNLTSALNKVYQRKGVNISLDISPEISFVGEQNDFVEVMGNVLDNACKYCLEFVEISARQTDEHLYIVVEDDGPGIPLSKREVIFDRGQRVDTLRPGQGVGLAVAREITEQYEGKIVAGESMLGGARMEVIFGRQHSAPKDE

The variants in this test derive from B1. As to the kind of experiment: enrichment ratio after two sorts for PhoP signalling (ratio (wild type AVST 3.29)); higher = more functional. The note with it: with PhoP (E. coli).
On to EQLN, for which the enrichment ratio was at most 0.25.
The same measure for TQEN: at most 0.25.
For TQFN, the enrichment ratio was determined as 14.2.
The same measure for TQWN: 10.1; for DWTN: at most 0.25.
For VGED, the enrichment ratio was at most 0.25.
The same measure for FPIP: at most 0.25; for WVYL: at most 0.25.
The same measure for IRTL: at most 0.25; for EQCN: at most 0.25; for NQCN: at most 0.25.
The same measure for TQCN: 24.9.
YYPA: the enrichment ratio was at most 0.25.
Regarding DFPF, the enrichment ratio was at most 0.25.
The same measure for YTGA: at most 0.25; for NEMA: at most 0.25.
On to GGMA, for which the enrichment ratio is at most 0.25.
YTMA: the enrichment ratio is at most 0.25.
Consider TTGA, for which the enrichment ratio amounted to 12.6.
The same measure for TTMA: 13.4; for TGMA: 26.1; for THMA: 6.15.
The same measure for ITGA: at most 0.25; for NHMA: 16.2; for WIMA: at most 0.25.
RGMA: the enrichment ratio was at most 0.25.
With LFNF, the enrichment ratio was at most 0.25.
For DMIQ, the enrichment ratio was at most 0.25.
For the variant LEWL, the enrichment ratio is at most 0.25.
The same measure for ADCH: 9.13; for GPHV: at most 0.25; for TGWN: at most 0.25.
The same measure for PMPR: at most 0.25.
The same measure for KQFD: at most 0.25; for WFVI: at most 0.25.
On to RFQA, for which the enrichment ratio was at most 0.25.
The same measure for VHFG: at most 0.25.
On to EVCW, for which the enrichment ratio is at most 0.25.
The same measure for ATMA: 1.82; for AHMA: at most 0.25; for AIMA: 12.1.
The same measure for EPIW: at most 0.25.
The same measure for NQNT: at most 0.25.
For SSLS, the enrichment ratio amounted to 11.4.
The same measure for SSLK: 5.98; for SSAT: 8.03; for SSLA: 7.43.
As to SSLT, the enrichment ratio was determined as 12.
The same measure for SSVT: 14.6; for STVT: 0.835; for KSVT: at most 0.25.
In the case of SSNT, the enrichment ratio is at most 0.25.
For HWNL, the enrichment ratio was at most 0.25.
The same measure for QGSH: 9.79; for TMLT: 1.84; for HPCD: at most 0.25.
Turning to SSRS, the enrichment ratio is at most 0.25.
The same measure for HMWA: at most 0.25; for LPNW: 0.366; for QQHW: at most 0.25.
The same measure for THTR: at most 0.25.
For the variant RQLH, the enrichment ratio is at most 0.25.
The same measure for AKLH: 14.6; for MKLH: at most 0.25.
As for CQLH, the enrichment ratio is 27.9.
The same measure for KKLH: at most 0.25.
HKLH: the enrichment ratio is at most 0.25.
The same measure for AQLH: 13.8; for TKLH: 11.9.
In the case of WQLH, the enrichment ratio was at most 0.25.
The same measure for AHLH: at most 0.25; for HQLH: at most 0.25; for TPLH: at most 0.25.
Turning to PTHK, the enrichment ratio is at most 0.25.
The same measure for EMCT: at most 0.25; for CHLM: at most 0.25; for QVLK: at most 0.25.
For the variant NHYM, the enrichment ratio is at most 0.25.
Consider SLCY, for which the enrichment ratio amounted to 2.99.
As for SMCS, the enrichment ratio is 10.4.
On to MMCY, for which the enrichment ratio is at most 0.25.
The same measure for SMCI: 14.3.
As to SMCK, the enrichment ratio is 9.85.
The same measure for SMAQ: 15.5.
For the variant SMGG, the enrichment ratio was 1.44.
The same measure for KMAQ: at most 0.25; for SMCY: 11.6; for SMHP: at most 0.25.
The same measure for KYAQ: at most 0.25; for SMGQ: 11.7.
The same measure for GSEH: at most 0.25; for IYMF: at most 0.25.
As for IKKL, the enrichment ratio was at most 0.25.
For TQFP, the enrichment ratio was at most 0.25.
The same measure for KGRD: at most 0.25.
On to LVLT, for which the enrichment ratio was at most 0.25.
Regarding VGSS, the enrichment ratio was at most 0.25.
Consider WDDM, for which the enrichment ratio was at most 0.25.
The same measure for GMHA: at most 0.25; for SMPM: at most 0.25; for SMCL: 16.6.
With SMGL, the enrichment ratio amounted to 5.54.
The same measure for SMSA: 14.6; for SMSH: 9.89; for SMPL: at most 0.25.
The same measure for SMMY: 2.28.
SMMD: the enrichment ratio is at most 0.25.
Regarding SMSQ, the enrichment ratio turned out to be 11.1.
The same measure for SMTM: 14.9.
For the variant SMWM, the enrichment ratio was at most 0.25.
With SMME, the enrichment ratio stood at 14.6.
The same measure for LSHR: at most 0.25; for KFYP: at most 0.25; for KYSQ: at most 0.25.
Turning to KEDF, the enrichment ratio is at most 0.25.
The same measure for HKIL: at most 0.25.
The same measure for EQYF: at most 0.25; for DLKR: at most 0.25.
The same measure for IPGP: at most 0.25; for FPRY: at most 0.25; for GVMQ: 5.97.
As to SMPE, the enrichment ratio stood at 0.359.
The same measure for SNCW: 10.3; for SMCE: 11.7.
On to SMCW, for which the enrichment ratio amounted to 19.6.
The same measure for SLCW: 0.501; for SMCA: 15.3.
The same measure for SMPA: at most 0.25; for SMWI: at most 0.25.
The same measure for SMIE: at most 0.25; for SMPI: 1.09.
SMGS: the enrichment ratio is 1.09.
The same measure for SMTA: 11.8.
Consider AKLD, for which the enrichment ratio is at most 0.25.
On to VWSC, for which the enrichment ratio was at most 0.25.
The same measure for SVVD: at most 0.25; for RVNR: at most 0.25.
On to SMSR, for which the enrichment ratio was at most 0.25.
The same measure for KMAE: at most 0.25; for SMSI: 12.9.
The same measure for SMSK: 2.79; for SMAE: 25.2.
The same measure for SMAV: 5.92; for HLVA: at most 0.25; for AQPM: at most 0.25.
As for RVFT, the enrichment ratio is at most 0.25.
Turning to NAGS, the enrichment ratio is at most 0.25.
The same measure for RQQG: at most 0.25; for TDCH: 11.9.
As for TDMH, the enrichment ratio is 18.2.
The same measure for FDMH: at most 0.25; for FDCH: at most 0.25.
The same measure for LTMH: 2.1; for LTCH: at most 0.25.
